The source of these data is PubChem BioAssay AID686978 (National Center for Advancing Translational Sciences (NCATS), 2013).

The campaign covered roughly 420,000 compounds. About 64,000 (15%) were called active. About 27% were inconclusive and are not listed. Calls follow the shape of the dose curve; as a rule, active = well fitted inhibition curve with a large enough effect; inconclusive = small, poorly fitted or top-dose-only effect; inactive = flat fitted curve, though single readings scatter. Only a sample is shown.
% is scaled to controls: 0 for no effect and ±100 for the full control effect; potency is read from the fitted curve at half-maximal effect.

This assay in a line: qHTS for Inhibitors of human tyrosyl-DNA phosphodiesterase 1 (TDP1): qHTS in cells in absence of CPT. Also: nearly all actives have a fitted effect of over 55% in size. Conditions: DT40 Tdp1-/- hTDP1 cells, no CPT, ATP luminescence, 48 h; activity change, negative = growth inhibition: at 46.2 µM (top of the series). An outline of the steps:
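DT40 Tdp1-/-;hTDP1 cells, no CPT (DMSO vehicle only), 400 cells/well; compounds pin-transferred; ≥48 hr, 37 °C; CellTiter-Glo 30 min RT dark, luminescence read.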
Take `Cn1cc(CCC(=O)NCc2ccc3c(c2)OCO3)c2ccccc21`: the “activity change, negative = growth inhibition” value is -20.7% (inactive). In the case of `O=C(COC(=O)Cn1[nH]c(=O)c2ccccc2c1=O)Nc1ncc(Cl)cc1Cl`, the “activity change, negative = growth inhibition” value is -3.18% (inactive). `CC(C)(C)c1ccc(C(=O)NCCn2c(N)c(C#N)c3nc4ccccc4nc32)cc1`: the Potency is 29.1 µM (active). On to `N#CC(Cc1cc2ccccc2n1S(=O)(=O)c1ccccc1)OCc1ccccc1` (centres undefined), for which the “activity change, negative = growth inhibition” value was -27.1% (inactive). Still for that read-out and setting: then `Nc1nnnn1/N=C/c1cc([N+](=O)[O-])ccc1O`, with -19% (inactive); and `COc1cc(/C=C/C(=O)OCC(=O)NC2CC2)cc(OC)c1OC`, with -6.43% (inactive); and `NS(=O)(=O)c1ccccc1NC(=O)c1c(O)c2ccccc2[nH]c1=O`, with -24.1% (inactive). `O=C(NNc1ncnc2c1cnn2-c1ccccc1)c1ccco1`: the “activity change, negative = growth inhibition” value is 3% (inactive). For `O=C(COc1ccc(Cl)cc1)NCCC1=CCCCC1`, the “activity change, negative = growth inhibition” value is -14.8% (inactive).

Regarding `Cn1c(SCC(=O)N/N=C/c2ccc(O)c(O)c2)nc2ccccc21`, the Potency is 18.4 µM (active).

As for `CCN(CC(=O)Nc1cc(Cl)ccc1C)C(=O)CN1C(=O)NC2(CCCC2)C1=O`, the “activity change, negative = growth inhibition” value was -2.6% (inactive). With `Cc1nc(C(F)(F)F)ccc1C(=O)N1CCC1(C)C(=O)NS(=O)(=O)c1ccccc1` (centres undefined), the “activity change, negative = growth inhibition” value was -4.76% (inactive). With `COc1cccc(CN(C)CC2CCCN(CCc3ccc(Cl)cc3)C2)c1OC` (centres undefined), the Potency is 20.6 µM (active).

Take `Cc1ccc(CNC(=O)C2CCCN(S(C)(=O)=O)C2)cc1` (centres undefined): the “activity change, negative = growth inhibition” value was -9.73% (inactive).

Regarding `CCOC(=O)C(=O)C1C(=O)Nc2ccccc21` (centres undefined), the “activity change, negative = growth inhibition” value is 5.01% (inactive). With `CC12CN3CC(C)(CN(C1)C3c1ccc(Cl)cc1Cl)C2=O` (centres undefined), the “activity change, negative = growth inhibition” value was -1.85% (inactive).

Regarding `O=C(O)c1ccccc1N=N/C(=N/Nc1cc(S(=O)(=O)O)ccc1O)c1ccccc1`, the “activity change, negative = growth inhibition” value was -21.2% (inactive). Still for that read-out and setting: the value for `COC(=O)[C@@H]1CC(O)CN1C(=O)C12CC3CC(CC(C3)C1)C2` (some centres undefined) was -4.84% (inactive). For the compound `Cc1cccc(C(=O)OCC(=O)NCC(C)C)c1O`, the “activity change, negative = growth inhibition” value is -2.49% (inactive). On the same count and under the same terms, then `Cc1cc(=O)oc2cc(NC(=O)C(C)Oc3ccccc3)ccc12` (centres undefined), with -22.7% (inactive). On the same count and under the same terms, the value for `O=C(/C=C\NCC(=O)c1ccccc1)c1ccccc1` was -16.2% (inactive). On to `COc1ccc(CNC(=O)COCc2cc(-c3cccs3)on2)cc1OC`, for which the Potency was 23.1 µM (active). Turning to `COc1ccccc1CN1CCNC(=O)C1CC(=O)N(C)CC1CCOCC1` (centres undefined), the “activity change, negative = growth inhibition” value was 17.6% (inactive). On to `CC(NS(=O)(=O)c1ccc(Cl)cc1)C(=O)Nc1ccc2c(c1)OCCO2` (centres undefined), for which the “activity change, negative = growth inhibition” value was -7.09% (inactive). For the compound `CCC(C)(C)NC(=O)/C=C/c1cc(OC)c(OC)c(S(=O)(=O)N2CCc3ccccc32)c1`, the “activity change, negative = growth inhibition” value was -16% (inactive). Take `COc1ccc(N2CCN(C(=O)c3ccccc3NC(=O)C3=C(C)OCCS3)CC2)cc1`: the “activity change, negative = growth inhibition” value is -29.7% (inactive).

As for `CCN(CC)CCNC(=O)CCCCCn1c(=O)[nH]c2cc(C(=O)OC)ccc2c1=O`, the “activity change, negative = growth inhibition” value is -16.1% (inactive). Same read-out and setting: the value for `CCC(C)NCC(=O)Nc1ccc([N+](=O)[O-])cc1C(=O)Nc1ccccc1F` (centres undefined) was -23% (inactive); that for `C=CCOC(=O)C1=C[C@@H](c2ccccc2)C[C@@H](OCc2ccc(CO)cc2)O1` was -21.2% (inactive).

As for `COc1ccc(CCNc2ncnc3nc[nH]c23)cc1OC`, the Potency was 11.6 µM (active). Turning to `Cc1cc(C)cc(OCc2nnc(SCC(=O)OC3CCCCC3)o2)c1`, the “activity change, negative = growth inhibition” value is -0.322% (inactive).

Regarding `CC(C)c1nc(SCC(=O)Nc2cccc(C(=O)O)c2)c2c3c(sc2n1)CCCC3`, the “activity change, negative = growth inhibition” value is -3.16% (inactive). Take `CC(C)(C)NC(=O)/C(=C/c1cccnc1)NC(=O)c1ccco1`: the “activity change, negative = growth inhibition” value is 2.45% (inactive). Regarding `COC(=O)CSc1snnc1-c1ccc(Cl)c(Cl)c1`, the “activity change, negative = growth inhibition” value is 1.97% (inactive). As for `COc1ccc(S(=O)(=O)N2CCC(C(=O)NCCC(=O)NCc3cccc(OC)c3)CC2)cc1`, the “activity change, negative = growth inhibition” value was -0.479% (inactive).

As to `FC(F)(F)c1cc(C(F)(F)F)c2ccc(N3CCN(c4ccccc4)CC3)nc2n1`, the “activity change, negative = growth inhibition” value was -21.5% (inactive). Same read-out and setting: the value for `CCO[C@H]1OC(C(=O)O)=C[C@@H](C2CCCCC2)[C@@H]1CCCO` was 4.26% (inactive).

On to `O=C1c2ccccc2C(=O)C1c1ccccc1F`, for which the “activity change, negative = growth inhibition” value was -1.5% (inactive). For `CCC(C(=O)NC(C)(C)C)n1c(-c2ccccc2)nc2ccccc21` (centres undefined), the Potency is 18.4 µM (active).

Regarding `CCc1nnc(NC(=O)c2sc3nc(C)cc(COC)c3c2N)s1`, the “activity change, negative = growth inhibition” value is -9.29% (inactive). As to `CC(C)CN1CC(C)C(=O)N(c2ccccc2)C1=S` (centres undefined), the “activity change, negative = growth inhibition” value is -12.7% (inactive). Turning to `CCOc1cccc(SCc2noc(C(=O)NC(C)C)c2C(=O)O)c1`, the “activity change, negative = growth inhibition” value was -11.2% (inactive). In the case of `Cc1cc(C)nc(NS(=O)(=O)c2ccc(N3C(=O)C4CCCCC4C3=O)cc2)n1` (centres undefined), the “activity change, negative = growth inhibition” value was 16.2% (inactive). Take `CCn1c(=O)cc(OCC(=O)NCCCN2CCN(c3cccc(Cl)c3)CC2)c2ccccc21`: the Potency was 20.6 µM (active). For `Cc1ccc(Sc2ccc(NC(=O)c3ccc(F)cc3)cc2C#N)cc1`, the Potency is 11.6 µM (active). Turning to `CSc1ccc(CNC(=O)C2(C)CCCN2C)cc1` (centres undefined), the “activity change, negative = growth inhibition” value is -20.4% (inactive). Still for that read-out and setting: then `CCc1ccc(NC(=O)C(C)OC(=O)/C=C/c2cccc([N+](=O)[O-])c2)cc1` (centres undefined), with 7.8% (inactive). On the same count and under the same terms, then `CC(C(=O)N(C)CC(=O)Nc1ccccc1C(F)(F)F)N1C(=O)c2ccccc2C1=O` (centres undefined), with -26.8% (inactive); and `O=S(=O)(Cc1nnnn1-c1ccc(Br)cc1)c1ccc(F)cc1`, with -15.1% (inactive).

On to `COc1ccc(CNC(=O)c2ccc(NS(=O)(=O)c3ccc4[nH]c(=O)[nH]c4c3)cc2)cc1OC`, for which the “activity change, negative = growth inhibition” value is -1.23% (inactive).

For the compound `CC1(C(=O)NCc2cccc3ccccc23)CCN1Cc1ccc(-c2ccccc2)o1` (centres undefined), the Potency is 13 µM (active).

For `CC(Nc1nc(C(F)(F)F)nc2ccccc12)c1cccs1` (centres undefined), the Potency was 20.6 µM (active). Same read-out and setting: then `COc1ccc(CCNC(=O)c2ccc(CSCc3ccc(C)cc3)o2)cc1OC`, with 23.1 µM (active).

As to `O=S(=O)(c1ccccc1)N(CC(O)CN1CCCCC1)c1ccccc1` (centres undefined), the “activity change, negative = growth inhibition” value was -22.7% (inactive).

As for `CCNc1ncc2nc(CCc3ccccc3)c(=O)n(-c3ccc(OC)cc3)c2n1`, the “activity change, negative = growth inhibition” value is -21.2% (inactive). As to `CN1CCN(C(=O)N2c3ccccc3CCc3ccccc32)CC1`, the “activity change, negative = growth inhibition” value was -30% (inactive). With `O=S(=O)(NCc1ccccc1)c1ccc(S(=O)(=O)N2CCCC2)cc1`, the “activity change, negative = growth inhibition” value is -20.5% (inactive). Consider `O=C(NCc1ccccn1)c1cc(Br)ccc1Cl`, for which the “activity change, negative = growth inhibition” value is -17.2% (inactive). Turning to `COc1ccc(-c2[nH]c3c(c2-c2c(-n4cccc4)n(C)c(=O)n(C)c2=O)c(=O)n(C)c(=O)n3C)cc1`, the “activity change, negative = growth inhibition” value is -7.33% (inactive). For the compound `Cc1cccc(N(C(=O)Cn2nnc(-c3ccc(C)o3)n2)C(C(=O)NC2CCCC2)c2ccncc2)c1` (centres undefined), the “activity change, negative = growth inhibition” value was -18.7% (inactive). The same measure, in the same setting: then `CCCC1NC(=S)NC(C)=C1C(C)=O` (centres undefined), with 5.2% (inactive); and `O=C(Nc1nnc(-c2ccc(F)cc2)s1)c1c(F)cccc1Cl`, with -13% (inactive); and `O=C(CSCc1c(Cl)cccc1Cl)NN1C(=O)c2ccccc2C1=O`, with -2.81% (inactive). On to `Cc1cc(=O)oc2c3c(cc(OCC(=O)NCCC(=O)N[C@@H](C)C(=O)O)c12)OC(C)(C)CC3`, for which the “activity change, negative = growth inhibition” value was -2.86% (inactive). For the compound `CC(=O)c1ccc(NC(=S)NC(=O)CC(C)C)cc1`, the “activity change, negative = growth inhibition” value is 10.3% (inactive). Consider `CCc1cccc(C)c1Nc1c(-c2ccc(N(C)C)cc2)nc2ncccn12`, for which the Potency was 10.3 µM (active). `N#Cc1ccsc1NC(=O)CN1CCN(S(=O)(=O)c2cc(Cl)ccc2Cl)CC1`: the Potency is 20.6 µM (active).

Consider `CCN(C(=O)C1CCCN(c2nc(-c3ccc(OC)cc3)no2)C1)c1ccc(OC)cc1` (centres undefined), for which the Potency was 20.6 µM (active).

Turning to `CC(Nc1ccccc1)c1cccnc1` (centres undefined), the “activity change, negative = growth inhibition” value is 4.56% (inactive).
